# Tau fil binding: binders of human tau filaments | recombinant tau filaments, thioflavin S fluorescence, 15 h; filaments grown with octadecylsulfate alongside compound | Potency, µM (top dose mostly 57.1 µM), inactives show at the top dose activity change, negative = inhibition | 71,000 tested, 2% active | AID 596;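 note: actives lower thioflavin S fluorescence by blocking filaments or displacing dye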
#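 Recombinant tau protein (human, 1 uM final) plus 30 uM ODS in HEPES pH 7.4 with NaCl, DTT and thioflavine S. Compound present from the start; fluorescence at 510 nm after 15 h, 37 C.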
# Hsp90 Hop PPI: changes Hsp90-Hop TPR2A binding signal, up or down | AlphaScreen TPR2A-His6 binding biotin-Hsp90 C-terminal peptide | Potency, µM (highest dose often 57 µM), for inactives: top-dose activity change, negative = inhibition | 71,000 tested, 0.44% active | AID 595; active = well fitted curve in either direction with a large enough effect; inconclusive = small, poorly fitted or top-dose-only effect, or another doubt
# Bst PK mod: alters activity of Bacillus stearothermophilus pyruvate kinase | purified pyruvate kinase, luminescence ATP production; ribose 5-phosphate activator present at AC10 | Potency, µM | 51,000 tested, 1.2% active | AID 361; in the data active = potency below about 11 µM; inconclusive = mostly about 12 µM to 25 µM;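 the screen sought inhibitors and activators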;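 note: scaled between full activation by ribose 5 phosphate and full inhibition by luteolin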
# ERK AVP block: blocks ERK signaling stimulated by vasopressin; HEK293-V1b, vasopressin-stimulated pERK AlphaScreen; Potency, µM (titrated, usually from 57.5 µM), inactives show top-dose activity, negative = inhibition, usual class: inhibitors; 72,000 tested, 0.99% active; note: nearly all actives have a fitted effect of over 55% in size
#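 Overnight-seeded V1b-HEK293 cells in 1% FBS got compound, then vasopressin (25 nM final, 5 min, 37C), then lysis buffer. AlphaScreen detection of phospho-ERK; activity normalized to basal and full-stimulation controls.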
# 15-hLO inh: 15-hLO (ALOX15) enzyme inhibition. P16050. Potency, µM (highest dose often 57.1 µM), without a hit: at the top dose activity change, negative = inhibition, usual class: inhibitors. purified 15hLO-1, xylenol orange hydroperoxide absorbance. 74,000 tested, 1.4% active; note: nearly all actives have a fitted effect of over 55% in size
# Target sequence (P16050 whole entry, looked up): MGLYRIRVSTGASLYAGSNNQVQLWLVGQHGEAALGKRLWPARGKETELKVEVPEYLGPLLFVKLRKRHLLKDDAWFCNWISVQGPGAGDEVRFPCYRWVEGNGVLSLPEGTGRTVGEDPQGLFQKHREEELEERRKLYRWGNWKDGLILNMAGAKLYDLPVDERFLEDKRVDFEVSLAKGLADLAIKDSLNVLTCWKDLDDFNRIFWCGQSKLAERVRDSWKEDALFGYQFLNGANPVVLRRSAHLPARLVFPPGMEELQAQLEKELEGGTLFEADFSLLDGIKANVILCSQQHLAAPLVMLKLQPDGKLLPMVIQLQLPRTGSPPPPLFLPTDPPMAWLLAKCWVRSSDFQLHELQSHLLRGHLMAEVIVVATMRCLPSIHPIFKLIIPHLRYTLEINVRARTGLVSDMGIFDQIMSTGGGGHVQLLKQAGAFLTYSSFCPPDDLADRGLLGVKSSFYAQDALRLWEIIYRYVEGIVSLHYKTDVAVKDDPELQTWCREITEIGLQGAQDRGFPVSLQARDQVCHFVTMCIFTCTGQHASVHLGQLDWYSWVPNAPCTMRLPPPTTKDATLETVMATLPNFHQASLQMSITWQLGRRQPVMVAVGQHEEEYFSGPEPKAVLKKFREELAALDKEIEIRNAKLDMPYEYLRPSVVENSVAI
#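 Inhibition is scored from a chromogenic endpoint. After 15 min enzyme-compound contact, arachidonic acid (50 uM final) reacts 6 min with 40 nM 15hLO-1 at room temperature, then Fe-XO reagent is added for 30 min and absorbance ratio recorded.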
# FLuc inh: blocks Photinus pyralis firefly luciferase activity; purified firefly luciferase, luminescence, 8 min; P08659; 72,000 tested, 2.2% active; Potency, µM (series often up to 57.1 µM), without a hit: top-dose activity change, negative = inhibition, actives largely listed as inhibitors; note: nearly all actives have a fitted effect of over 40% in size
#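 Substrate buffer containing 10 uM ATP (pH 7.2 imidazole, Mg2+, KCl, detergent, BSA) is dispensed, compound pinned in, then luciferase/luciferin detector mix added. After 8 min at ambient temperature, light output is measured.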
# Active calls of the source: *; i = inactive; ? = inconclusive; · = not tested or not shown; [ ] = remark or other dose. Sampled rows, rich in hits. Any-hit rate of the full collection: about 6.1%. Unless noted, calls come from the whole dose curve; as a rule, active = well fitted curve in the direction sought with a large enough effect; inconclusive = small, poorly fitted or top-dose-only effect, or another doubt; inactive = no such curve, though single readings can be large; an effect the other way counts as inactive or inconclusive. Unless noted, % is set by controls: 0 for no effect and ±100 for the full control effect; potency is the fitted concentration of half-maximal effect.
SMILES,Tau fil binding,Hsp90 Hop PPI,Bst PK mod,ERK AVP block,15-hLO inh,FLuc inh
Cc1ccc2cc3cc(C(=O)N4CCCCC4C)oc3nc2c1 (stereo not given),9%,2%,?,2%,0%,13µM*
Oc1[nH]c2ccccc2c1C1=NCCCC1,-6%,-10%,i,-27%,-7%,-3%
Nc1nnc(SCc2ccc(F)cc2Cl)s1,20µM*,-18%,>57,-20%,?,1%
O=C(CS(=O)(=O)c1ccccc1)Nc1nc(-c2ccccc2)cs1,-13%,-4%,>57,40µM*,?,4%
Cc1ccc2cc3cc(C(=O)NCc4ccco4)oc3nc2c1,37%,0%,>57,17%,-2%,-3%
O=C1CC(c2cccs2)Cc2nc(NCC3CCCO3)ncc21 (stereo not given),3%,-1%,>57,20µM*,2%,-1%
O=C(COc1ccccc1)Nc1ccc(-c2nnc(-c3ccco3)o2)cc1,·,·,>26,·,·,0%[25.5 µM]
Oc1cccc(C(=S)N2CCN(Cc3ccccc3)CC2)c1,-3%,-4%,>57,-7%,13µM*,0%
Cn1cnnc1SCC(=O)c1ccc2c(c1)CCCC2,-6%,-1%,·,-5%,-3%,-12%
CC(=Nc1ccc(O)cc1)c1sc2ccccc2c1O,-4%,-18%,?,?,-17%,7.9µM*
Cc1ccc(-c2nc(-c3ccccn3)no2)cc1Cl,49%,2%,0.54*,-7%,-10%,0.4µM*
COc1ccc(N2CCN(C(=O)CSc3ncccc3-c3nc4ccccc4[nH]3)CC2)cc1,?,-11%,·,-20%,-10%,13µM*
CC(=O)OCC(=O)[C@@]1(O)CC[C@@H]2[C@H]3CCC4=CC(=O)CC[C@]4(C)[C@]3(F)[C@@H](O)C[C@@]21C,-11%[25.6 µM],0%[26 µM],·,21%[25.7 µM],3%[25.6 µM],2%[25.5 µM]
COC(=O)CC1=COC2OCC3=CC[C@@H]1C32 (stereo not given in full),·,·,·,11%[11.5 µM],8%[11.4 µM],·
CC(=O)Nc1c(Cl)n(C(C)=O)c2ccccc12,20µM*,-8%,·,-8%,5%,-2%
CCc1cccc2nc3c(c([Si](C)(C)C)c12)Cn1c-3cccc1=O,16µM*,18%,·,22%,·,·
Cc1nc(NCc2ccccc2)c2nc(-c3ccccc3)n(CCN3CCOCC3)c2n1,7%,-5%,·,9%,20µM*,·
c1ccc(-c2nnc3sc(-c4ccncc4)nn23)cc1,-9%,-5%,·,?,-7%,1%
O=C(/C=C/Nc1cccc(O)c1)c1ccccc1,-5%,?,·,?,13µM*,2µM*
CCOc1nc(C#N)nc(N2CCCCC2)n1,13µM*,-8%,>57,36%,-9%,2%
COc1ccc(-c2nc3cnc(N(C)C)nc3n(CCc3ccccc3)c2=O)cc1,-6%,0.63µM*,·,13%,-7%,1%[11.4 µM]
Cc1ccc(-c2nc3ccccc3c(=O)n2CCN2CCOCC2)cc1,6%,-4%,>57,2%,3%,2%
N[C@@H](Cc1c[nH]c2ccccc12)C(=O)NCC(=O)O,?,-4%,·,·,·,1%[11.4 µM]
O=CNC1CCCc2c1[nH]c1ccc(Cl)cc21 (stereo not given),-5%,-4%,·,-24%,?,1%
Nc1cc(-c2ccccc2)ccc1O,25µM*,-9%,·,14%,7.9µM*,?
SMILES,Tau fil binding,Hsp90 Hop PPI,Bst PK mod,ERK AVP block,15-hLO inh,FLuc inh
Cc1ccc2c(c1)c1cccc3c1n2CCN3CCC(N)=O,5µM*,?,·,?,13µM*,10µM*
CCOc1cc(C)nc(N2CCCC(C(=O)NCc3ccccc3F)C2)n1 (stereo not given),-3%,2%,>57,-22%,-7%,-1%
CCOC(=O)c1c(NC(=O)CN2CCOCC2)sc2c1CCCC2,-12%,?,>57,?,25µM*,3%
COC(=O)C1=C(C)N=c2s/c(=C/c3ccoc3)c(=O)n2C1c1ccccc1 (stereo not given),-11%,-23%,>57,-30%,?,-1%
CC(=O)OC[C@@H]1O[C@H](C/C=N\OCC[C@H]2C=C[C@H](OC(C)=O)[C@@H](COC(C)=O)O2)C=C[C@@H]1OC(C)=O,·,·,·,12%[11.5 µM],-3%[11.4 µM],-2%[11.4 µM]
CC(=O)NCC(=O)N[C@H](CCC(=O)O)C(=O)O,?,3%,·,-7%,3%[25.6 µM],1%
COc1ccc2c(c1OC)OCC(c1ccc(OC)c(OC)c1OC)C2 (stereo not given),·,·,·,-9%,0%,·
Fc1ccc(-c2nnc(-c3ccc(Cl)cc3Cl)o2)cc1,132%,15%,·,·,2%,1.3µM*
OC1CN=C2CCCc3c2n(c2ccc(Cl)cc32)C1 (stereo not given),7.9µM*,-14%,·,-11%,?,-1%
COc1cccc(-c2nc(NC3CC3)c3ccccc3n2)c1,56%,?,·,13µM*,25µM*,0%[2.29 µM]
Cc1cc2n(n1)C(c1ccc(O)cc1)Nc1ccccc1-2 (stereo not given),10%,-3%,?,4%,-16%,-21%
C=CC[C@@H]1C=C[C@H](Oc2ccc(C)cc2)[C@H](COC(=O)NCc2cccc3ccccc23)O1,·,·,·,21%[11.5 µM],-4%[11.4 µM],-1%[11.4 µM]
N#Cc1c(/N=C/N2CCOCC2)sc2c1CCCCC2,2%,-9%,·,-19%,-7%,13µM*
CCOc1ccc(N2Cc3ccccc3C2)cc1,16µM*,-16%,·,-26%,-9%,10µM*
Cc1ccc(-c2ccc(OCC(=O)N3CCOCC3)cc2)cc1,11%,-1%,·,-6%,4%,13µM*
Cc1ccc(-c2nc(-c3cccnc3)no2)c(C)c1,0%,8%,?,3%,2%,13µM*
CCOC(=O)c1cnc(-n2nc(C)cc2C)nc1Nc1ccc2c(c1)OCO2,6%,-3%,>57,0%,85%,0%
CC[C@@H]1Cn2c(c3nc(-c4ccccc4)nc-3n(C)c2=O)N1,·,·,·,-24%,?,·
O=C(NCCc1nc2ccccc2[nH]1)c1ccc(F)cc1,-25%,-3%,>57,-9%,4%,0%
CC[N+](CC)(CC)CCOc1ccc(/C=C\c2ccccc2)cc1,-63%,-10%,·,4%,16µM*,-1%
CCOc1ccc(C(=O)Nc2c(C(N)=O)oc3ccccc23)cc1,110%,4%,4*,-2%,?,?
O=C(CCn1cccc1)Nc1cccc(F)c1,·,·,·,·,9%,·
CCCCn1c(SCC(=O)NC(=O)NCc2ccco2)nc2cc(S(N)(=O)=O)ccc21,15%,-9%,>57,?,10µM*,-18%
CC12C=C(/C=C/c3ccc(C(F)(F)F)cc3)C(C)(C1)C(c1ccc(C(F)(F)F)cc1)CC2=O (stereo not given),·,·,·,14%[11.5 µM],-2%[11.4 µM],·
CCOC(=O)c1[nH]c2c(c1C)C(=O)CC(c1ccc(F)cc1)C2 (stereo not given),116%,-1%,·,·,-23%,-3%
COc1ccc(CC(=O)Nc2cccc(-c3nnc(-c4cccc(C)c4)o3)c2)cc1OC,i,-4%,·,3.2µM*,-14%,?
O=C(O)c1cc(-c2ccccc2)nc2ccccc12,-6%,0%,>26,-7%,1%,-8%[25.5 µM]

# Assay outcomes: PubChem BioAssay, National Center for Advancing Translational Sciences (NCATS)
